# According to PubChem BioAssay (NCATS):
# Records with an inconclusive call do not appear. A call without a number means that no potency is given here. Calls of active or inactive are those of the source. The call rests on the fitted dose curve; in most records, active means well fitted inhibition curve with a large enough effect in the polarisation, with a control signal flat (not every such curve was filed as active); inconclusive means small, poorly fitted or top-dose-only effect, or effect the other way; inactive means flat fitted curve, though single readings scatter; the % refers to the polarisation.
# Molecular target: Peptidyl-prolyl cis-trans isomerase NIMA-interacting 1 (Homo sapiens) (UniProt Q13526)
# Sequence (Q13526 whole entry, looked up): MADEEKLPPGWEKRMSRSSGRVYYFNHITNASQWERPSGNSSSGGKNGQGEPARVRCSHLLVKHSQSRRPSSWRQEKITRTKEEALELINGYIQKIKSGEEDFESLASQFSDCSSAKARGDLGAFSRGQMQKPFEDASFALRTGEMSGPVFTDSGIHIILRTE
# Assay: qHTS Validation Assay to Find Inhibitors of Pin1 (AID 504536)
# Conditions: Pin1 fluorescence polarization peptide binding assay; series mostly up to 57.5 µM
# Text: NIH Molecular Libraries Probe Production Network [MLPCN]
# NIH Chemical Genomics Center [NCGC]
# The unique chemical properties of Pro allow for the adoption of two completely distinct amide bond conformations (cis and trans). Peptidyl-prolyl cis/trans isomerases (PPIases) are evolutionary conserved enzymes that catalyze cis/trans isomerization of peptidyl-prolyl peptide bonds. Distinct from all other PPIases such as cyclophilins and FK506-binding proteins (FKBPs), Pin1 binds a subset of phos.Ser/Thr-Pro-containing proteins using its protein-targeting WW domain and isomerizes only specific phos.Ser/Thr-Pro bonds, which cannot be effectively catalyzed by other known PPIases.
# Pin1-catalyzed conformational regulation can control a spectrum of activities of many key regulators in diverse cellular processes such as cell growth, genotoxic and other stress responses, immune response, germ cell development, neuronal differentiation and survival. Pin1 has emerged as a novel molecular timer that modulates its multiple targets at various steps of a given cellular process to synergistically control the amplitude and duration of a cellular response or process. Importantly, Pin1 is tightly regulated by multiple levels and its deregulation has an important role in a growing number of pathological conditions, including cancer, Alzheimer's disease, aging, asthma and microbial infection, providing a potentially new therapeutic option.
# The goal of this screen is to find small-molecule inhibitors of Pin1 using a fluorescence polarization competition assay. A HiFluor-488-labeled peptide binds to the active site of Pin1 and can be displaced by compounds. Compounds were screened as a concentration-titration series that ranged from 57 uM to 0.7 nM.
# NCGC Assay Protocol Summary:
# Pin1 (0.6 uM) was dispensed into black, solid 1536-well plates at 2 uL/well in 10 mM HEPES (pH 7.5), 10 mM NaCl, 0.01% Tween20, 1 mM DTT, and 1% glycerol. Then, 23 nL of compounds or DMSO were delivered to each well using a pin tool. Two uL of Pin1-1b-HiFluor488 peptide (10 mM HEPES (pH 7.5), 10 mM NaCl, 0.01% Tween20, 1 mM DTT, and 1% glycerol, 0.02 uM Pin1-1b-HiFluor488) was then dispensed, and plates were incubated at room temperature for 10 min. The plates were measured on a ViewLux plate reader for fluorescence polarization signal using a 480/20 nM nm excitation filter and 540/25 nM nm S and P emission filters with a 20 second exposure. The %Activity was determined from the corrected fluorescence polarization values. Unlabeled Pin1-1c peptide was used as a control (3.5 mM two-fold serial; 20 uM final concentration) along with a 1x (0.3 uM) and 0x (no-enzyme) Pin1 enzyme control to normalize %Activity of identified inhibitors; 0x enzyme values corresponded to 100%Activity (full inhibition), while 1x Pin1 enzyme values were used to normalize 0%Activity (no inhibition).
# Concentration-response curves were fitted to the signals arising from the resulting fluorescence polarization. The concentration-effect curves were then classified based on curve quality (r2), response magnitude and degree of measured activity, and compounds were subsequently categorized based on their curve class.
# Keywords: Peptidyl prolyl isomerase, Pin1, fluorescence polarization, MLSMR, MLPCN, NIH Roadmap, qHTS, NCGC
row,SMILES,Potency
1,CCn1c(=O)[nH]c2cc(Cl)c(Cl)cc21,inactive
2,CC(N)(Cc1ccc(O)c(O)c1)C(=O)O (stereo not given),inactive
3,c1ccc(CN2CCC3(CCCc4ccccc43)CC2)cc1,inactive
4,NCC(O)c1ccc(O)c(O)c1 (stereo not given),inactive
5,CNC(=O)c1cc2c(cn1)[nH]c1ccccc12,inactive
6,CCCCCCCCCC[Si](C)(C)CCC(=O)NC(Cc1ccc(C)cc1)c1ccccc1 (stereo not given),inactive
7,NOCC(=O)O,inactive
8,O=C(O)Cc1ccc(O)c(O)c1,inactive
9,O=C(O)/C=C/c1cnc[nH]1,inactive
10,NC1CCN(O)C1=O (stereo not given),inactive
11,CC(C)(CO)Cc1cc(C(C)(C)C)c(O)c(C(C)(C)C)c1,inactive
12,CCCCCCCC/C=C\CCCCCCCC(=O)NCCc1ccc(O)c(O)c1,inactive
13,CC(=O)NNC(=O)N1Cc2ccccc2Oc2ccc(Cl)cc21,inactive
14,NC(N)=NC(N)=Nc1ccccc1,inactive
15,Cn1cc(C(=O)OCC2CCN(CCNS(C)(=O)=O)CC2)c2ccccc21,inactive
16,COc1cc(CNC(=O)CCCCCCC(C)C)ccc1O,inactive
17,NC(N)=[N+]1CCc2ccccc2C1,inactive
18,CCCCOC(=O)NS(=O)(=O)c1sc(CC(C)C)cc1-c1ccc(Cn2c(CC)nc3c(C)cc(C)nc32)cc1,inactive
19,C[C@H]1CC2C3CCC4=CC(=O)C=C[C@]4(C)[C@@]3(Cl)[C@@H](O)C[C@]2(C)[C@@]1(O)C(=O)CO (stereo not given in full),inactive
20,N=S(=O)(O)Cc1noc2ccccc12,inactive

row,SMILES,Potency
1,O=c1ccc2c(OCCCCc3ccccc3)c3ccoc3cc2o1,inactive
2,CC(C)NCC(O)COc1ccc(CC(N)=O)cc1 (stereo not given),inactive
3,O=C(O)c1ccccc1Nc1cccc(OCc2ccc3ccccc3n2)c1,inactive
4,O=C(O)CCC/C=C\C[C@@H]1[C@@H](/C=C/[C@H](O)C2Cc3ccccc3C2)[C@@H](F)C[C@@H]1O,inactive
5,CCCCCC(O)CCCC(=O)O (stereo not given),inactive
6,CCCc1c(OCCCOc2ccc(OCC(=O)O)cc2)ccc(C(C)=O)c1O,inactive
7,O=C(O)[C@H]1NCCC[C@H]1C(=O)O,inactive
8,O=C(N[C@@H](Cc1ccccc1)C(=O)CCl)OCc1ccccc1,inactive
9,Oc1cc(O)c2c(c1)O[C@H](c1ccc(O)c(O)c1)[C@@H](O)C2,inactive
10,CC(=O)O[C@H]1Cc2ccccc2N(C(N)=O)c2ccccc21,inactive
11,N#CC(=C(\N)Sc1ccccc1N)/C(C#N)=C(/N)Sc1ccccc1N,inactive
12,COc1cc([C@@H]2c3cc4c(cc3[C@H](O)C3COC(=O)[C@@H]32)OCO4)cc(OC)c1OC (stereo not given in full),inactive
13,COc1ccc(-c2ccc(N)[n+](CCCC(=O)O)n2)cc1,inactive
14,c1ccc(C(NCCNC(c2ccccc2)c2ccccc2)c2ccccc2)cc1,inactive
15,O=C(O)C1=CCCNC1,inactive
16,CN1CCc2cc(Cl)c(O)cc2[C@@H](c2ccccc2)C1,inactive
17,C=C1C[C@@]23CC[C@H]4[C@@](C)(CCC[C@@]4(C)C(=O)OC4OC(CO)C(O)C(O)C4O)[C@@H]2CC[C@]1(OC1OC(CO)C(O)C(O)C1OC1OC(CO)C(O)C(O)C1O)C3 (stereo not given in full),inactive
18,N[C@@H](CS(=O)O)C(=O)O,inactive
19,N=C(N)c1ccccc1,inactive
20,Cn1c(=O)c2[nH]c(-c3ccc(S(=O)(=O)O)cc3)nc2n(C)c1=O,inactive
